EPAC1 ag: activates human EPAC1 exchange factor. 0.073% of 360,000 active. AID 720707. EPAC1 agonist qHTS, biochemical assay; response scale: 100% = response to 6.5 mM cAMP. Potency, µM (series often up to 154 µM), for the others: at the top dose activation, actives largely listed as activators. O95398; further: nearly all actives have a fitted effect of over 60% in size
Target sequence (O95398 whole entry, looked up): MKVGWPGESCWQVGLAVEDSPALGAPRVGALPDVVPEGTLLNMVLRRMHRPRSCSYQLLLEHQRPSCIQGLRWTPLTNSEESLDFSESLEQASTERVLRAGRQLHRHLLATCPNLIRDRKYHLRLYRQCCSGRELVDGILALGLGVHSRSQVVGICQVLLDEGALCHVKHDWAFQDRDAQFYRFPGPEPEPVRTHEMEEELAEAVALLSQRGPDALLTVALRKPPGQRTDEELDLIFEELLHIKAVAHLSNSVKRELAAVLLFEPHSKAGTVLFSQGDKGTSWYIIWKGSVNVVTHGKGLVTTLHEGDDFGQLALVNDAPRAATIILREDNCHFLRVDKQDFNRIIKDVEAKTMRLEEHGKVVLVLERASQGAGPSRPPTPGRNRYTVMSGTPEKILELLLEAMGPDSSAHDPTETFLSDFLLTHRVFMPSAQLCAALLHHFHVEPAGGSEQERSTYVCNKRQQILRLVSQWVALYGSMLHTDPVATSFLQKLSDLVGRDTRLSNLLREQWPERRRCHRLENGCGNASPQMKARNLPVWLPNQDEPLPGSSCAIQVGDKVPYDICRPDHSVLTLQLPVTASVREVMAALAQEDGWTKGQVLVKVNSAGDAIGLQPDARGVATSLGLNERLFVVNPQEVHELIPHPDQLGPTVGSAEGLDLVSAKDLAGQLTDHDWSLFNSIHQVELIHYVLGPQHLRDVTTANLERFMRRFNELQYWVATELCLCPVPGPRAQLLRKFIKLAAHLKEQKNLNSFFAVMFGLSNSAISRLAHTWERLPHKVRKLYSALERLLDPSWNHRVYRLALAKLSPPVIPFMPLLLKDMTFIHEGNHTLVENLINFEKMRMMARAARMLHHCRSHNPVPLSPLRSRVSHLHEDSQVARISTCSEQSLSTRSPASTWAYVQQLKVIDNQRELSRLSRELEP
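Fluorescent GDP-exchange assay: 100 nM EPAC1 with 250 nM Rap1B preloaded with BODIPY-GDP and 50 uM GDP; compounds tested as concentration series, 5 min at room temperature, then read every 5 min for 30 min (ex 480/em 540 nm); normalized to 6.5 mM cAMP.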
EPAC2 ag: EPAC2 (human) agonism; EPAC2 activation, biochemical qHTS; response scale: 100% = 6.5 mM cAMP response; 0.079% of 360,000 active; Q8WZA2; Potency, µM (doses to about 154 µM), for the others: top-dose activation, usual class: activators; further: nearly all actives have a fitted effect of over 50% in size
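Each well held 100 nM EPAC2, 250 nM RAP1B-BODIPY-GDP and 50 uM GDP. Fluorescence, read at 5-min intervals to 30 min, was referenced to a 6.5 mM cAMP positive control.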
EPAC1 antagonist: EPAC1 (human) antagonism. 0.14% of 360,000 active. O95398. Potency, µM (highest dose often 115 µM), for inactives: top-dose activity change, negative = inhibition, actives largely listed as inhibitors. EPAC1 GEF assay, Rap1b-BODIPY-GDP exchange fluorescence;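 further: plate controls were vehicle for no effect and positive control for full effect; nearly all actives have a fitted effect of over 50% in size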
USP1-UAF1 inh: blocks the human USP1/UAF1 deubiquitinase complex; AID 743255; recombinant USP1/UAF1, Ub-Rhodamine cleavage fluorescence; Potency, µM (highest dose often 57.1 µM), for inactives: at the top dose activity change, negative = inhibition, usual class: inhibitors; O94782; 0.23% of 390,000 active; further: on the % scale 0 is the no-effect control and ±100 the full control effect; nearly all actives have a fitted effect of over 60% in size
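High-throughput fluorogenic screen: 1nM USP1/UAF1 complex, Ub-Rho substrate 150nM final, 50mM HEPES pH 7.8 with 0.5mM EDTA, 0.1 mg/ml BSA, 1mM TCEP and 0.01% Tween-20.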
EPAC2 antag: blocks human EPAC2 exchange factor | 0.18% of 360,000 active | EPAC2 GEF exchange of Rap1B-BODIPY-GDP, fluorescence | Potency, µM (doses to about 114 µM), for the others: at the highest dose activity, negative = inhibition, actives largely listed as inhibitors; further: on the % scale 0 is the no-effect control and ±100 the full control effect; nearly all actives have a fitted effect of over 45% in size
Numbers without * were called inactive; ? = inconclusive; / = no result shown; + = active, no number; [ ] = remark or other dose. Most compounds without a hit are left out; they make up all but 0.49% or so of the library. The call rests on the fitted dose curve; in most records, active means well fitted curve in the direction sought with a large enough effect; inconclusive means small, poorly fitted or top-dose-only effect, or another doubt; inactive means no such curve, though single readings can be large; an effect the other way counts as inactive or inconclusive. Potency means the concentration at half of the fitted maximal effect.

SMILES	EPAC1 ag	EPAC2 ag	EPAC1 antagonist	USP1-UAF1 inh	EPAC2 antag
CCOc1ccc2c(c1)c(=O)c(C(=O)c1ccc(CC)cc1)cn2CC(=O)Nc1ccc2c(c1)OCCO2	/	/	/	-10.6%	/
Cn1c(=O)n(C/C=C/c2ccccc2)c(=O)c2c1nc1n2CCN1c1ccccc1	/	/	/	-3.0%	/
COc1cc2ccccc2cc1C(=O)NC(=S)Nc1cccc(C(=O)O)c1	?	10.2%	44.7µM*	-25.0%	13.1%
COc1cccc(Nc2ccccc2C(=O)O)c1	8.1%	1.9%	?	-1.8%	-2.1%
CC(=O)Nc1ccc(N2C(=O)c3cccc4c(O)ccc(c34)C2=O)cc1	89.1µM*	112µM*	?	28.2µM*	416.7%
O=C(Cn1c(=O)n2nc(-c3cccc(F)c3)nc2c2ccccc21)N1CCN(c2ccccc2F)CC1	/	/	/	-12.1%	/
Cc1cccc(N2C(=O)c3cccc4cccc(c34)C2=O)c1	-5.9%	-2.1%	-1.3%	-23.1%	5.3%
O=C(NC1(O)C(=O)c2ccccc2C1=O)c1ccc(C(F)(F)F)cc1	0.8%	23.9%	35.5µM*	15.8µM*	?
CC1(C)C=C2C(=NN(c3ccccc3)C(N)=C2C#N)CO1	1.8%	16.7%	-10.2%	4.47µM*	-18.8%
COc1ccc(NC(=O)Cn2c(SCc3ccc(C)cc3)nc3cccnc32)c(OC)c1	/	/	/	0.1%	/
COc1ccc(/C=C2/SC(=S)N(NS(=O)(=O)c3ccccc3)C2=O)cc1	-8.8%	6.9%	?	-14.0%	?
COC(=O)CCC(=O)OC1(C)C(=O)C2=CN(c3ccc(OC)cc3)C(c3ccc(OC)cc3)=CC2=C(Br)C1=O (stereo not given)	8.0%	3.0%	4.5%	?	-11.7%
Cc1nnc(Nc2ccc(S(N)(=O)=O)cc2)c2ccccc12	6.3%	3.2%	2.4%	-27.6%	1.0%
COc1ccc(N/C=C2\CCc3ccccc3C2=O)cc1	?	100µM*	-20.1%	?	-0.2%
NS(=O)(=O)c1ccc(NC2=CC(=O)C(=O)c3ccccc32)cc1	5.1%	6.3%	?	8.91µM*	?
O=C(CCn1c(=O)c2cccn2c2cccnc21)N1CCN(c2ccccc2F)CC1	/	/	/	-14.7%	/
Cc1ccc2nc3sc(C(=O)NCc4ccco4)c(N)c3cc2c1	100µM*	-8.4%	104.8%	366.7%	-8.2%[57.1 µM]
Cc1cccc(CCNc2ncnc3onc(-c4ccc(Cl)cc4)c23)c1	/	/	/	-18.4%	/
CCOC(=O)/C=C(\C)Sc1cc(O)c2ccccc2c1O	-1.5%	7.1%	?	7.94µM*	44.7µM*
CCc1ccc(Nc2sc(C(=O)c3ccccc3)c(N)c2S(C)(=O)=O)cc1	/	/	/	1.8%	/
COc1cccc(Cn2c(=O)n(-c3cccc(Cl)c3C)c(=O)c3c4c(sc32)CN(C(C)=O)CC4)c1	/	/	/	-29.3%	/
O=C(Cc1ccc(Cl)cc1)Nc1ccc(S(=O)(=O)Nc2ncccn2)cc1	-2.6%	4.1%	-4.9%	-8.8%	-11.5%
COc1cc(Br)cc(C(=O)N2CCc3ccccc32)c1OC	6.1%	11.2%	3.5%	-22.7%	35.5µM*
O=C(Cc1c(Cl)cccc1Cl)Nc1ccc(S(=O)(=O)Nc2ncccn2)cc1	10.2%	4.4%	7.7%	?	10µM*
Cc1ccc(C(CCN(Cc2ccccc2)C(=O)c2ccco2)c2ccco2)cc1 (stereo not given)	0.2%	-2.5%	50.1µM*	-18.6%	?
SMILES	EPAC1 ag	EPAC2 ag	EPAC1 antagonist	USP1-UAF1 inh	EPAC2 antag
O=C1C=C(N2CCCCC2)c2ccccc2C1=O	17.4%	17.0%	44.7µM*	7.94µM*	35.5µM*
O=C(O)COc1ccc(/C=N/NC(=O)c2ccc(-c3csc(Nc4ccc(Cl)cc4)n3)cc2)cc1	12.2%	-5.3%	7.94µM*	?	?
CCOc1ccc(S(=O)(=O)Nc2nc3ccccc3nc2-n2ccc(=NC(=O)c3cccs3)cc2)cc1	?	100µM*	-14.4%	-0.4%	40.8%
COc1cc(OC)c(NC(=O)c2c(C)oc3ncnc(N4CCCCC4)c23)cc1Cl	/	/	/	-17.1%	/
CC1=Nc2ccccc2/C1=C\c1nc(-c2ccccc2)oc1O	21.0%	?	9.3%	?	11.1%
COC(=O)c1[nH]c2cc(C)ccc2c1NC(=O)CN1CCCc2ccccc21	-10.6%	7.94µM*	4.8%	-23.2%	0.0%
O=C1c2ccccc2C(=O)N1Cc1ccco1	3.7%	-7.1%	3.3%	-16.5%	5.3%
COc1ccccc1NC(=O)CN1CCCCCC1	6.8%	5.7%	-4.9%	?	0.5%
Cc1cccc(-c2noc(-c3ccccc3OCC(=O)Nc3ccccc3[N+](=O)[O-])n2)c1	/	/	/	-5.3%	/
COc1ccc(Cn2c(O)c(C=Nc3ccc(OC)cc3)c3ccccc3c2=O)cc1	-7.5%	-8.3%	-7.0%	-26.7%	-2.1%
Cc1ccc(OCC(=O)Nc2nonc2-c2ccc(C)c(C)c2)cc1C	/	/	/	-38.1%	/
Cc1ccc(S(=O)(=O)c2c(N)n(-c3ccccc3)c3nc4ccccc4nc23)cc1	20.2%	15.3%	-2.7%	-5.6%	-24.3%
COCCCNC(=O)CSc1nc2nc(C)c(Cc3ccccc3Cl)c(C)n2n1	/	/	/	-6.9%	/
COc1ccc(C2=CC3=C(Br)C(=O)C(C)(OC(=O)c4cccs4)C(=O)C3=CO2)cc1 (stereo not given)	-12.7%	26.9%	?	35.5µM*	-23.6%
C=CCN1C=C2C(=O)C(C)(OC(=O)CCC(=O)OC)C(=O)C(Br)=C2C=C1c1ccc(OC)cc1 (stereo not given)	26.9%	29.7%	7.6%	31.6µM*	9.1%
Cc1ccc(CCNC(=O)c2sc3ncccc3c2-n2c(C)ccc2C)cc1	/	/	/	-24.8%	/
CCN(CC)c1ccc2nc3c4ccccc4c(=O)cc-3oc2c1	11.2%	9.8%	-2.2%	-24.8%	0.0%
CCOC(=O)[C@H]1[C@H]2COc3ccc(C)cc3[C@@H]2N2C(=O)c3ccc(C)cc3NC(=O)[C@@]12C	?	79.4µM*	10.5%	-18.5%	17.1%
C#CCOc1nc(C)cc(C)c1S(=O)(=O)c1ccccc1C	1.9%	7.4%	7.1%	-5.9%	28.2µM*
O=c1[nH]c(Nc2ccccc2)cc2cc(Br)ccc12	-5.1%	6.4%	?	1.12µM*	-10.2%
Cc1ccc2nc(N3C(=O)C(O)=C(C(=O)c4ccc(C)o4)C3c3cccc(O)c3)sc2c1 (stereo not given)	-13.5%	-7.1%	50.1µM*	-18.6%	6.9%
O=C1CC(c2cccc(O)c2)c2cc3c(cc2N1)OCO3 (stereo not given)	/	/	/	-23.7%	/
C#CCOCCOCCOCCNc1nc(N2CCN(C(=O)CCCCCCCCCCNC(=O)Cn3cc(CCCCCN)nn3)CC2)nc(N2CCN(C(=O)CCCCCCCCCCNC(=O)[C@@H]([C@H](C)O)n3cc(C)nn3)CC2)n1	2.2%	4.6%	-14.7%	-27.0%	13.5%
O=S(=O)(O)c1cc(O)c(N=Nc2ccc(O)cc2O)c2ccccc12	-8.1%	11.7%	79.4µM*	?	44.7µM*
CC1=C/C(=C(\c2cc(C)c(O)c(Br)c2)c2ccccc2S(=O)(=O)O)C=C(Br)C1=O	-15.0%	-14.2%	?	?	39.8µM*
